# Measured values as given in PubChem BioAssay (NCATS).
# Records with an inconclusive call do not appear. A number with no mark means an inactive call. The source made the active and inactive calls. Calls come from the whole dose curve; as a rule, active = well fitted inhibition curve with a large enough effect; inconclusive = small, poorly fitted or top-dose-only effect; inactive = flat fitted curve, though single readings scatter.
# Experiments:
# Test in all cases: Cytotoxic Profiling of Annotated Libraries Using Quantitative High-Throughput Screening (AID 1296008); note: nearly all actives have a fitted effect of over 60% in size
# Details in all cases: Five cell lines viability, CellTiter-Glo ATP luminescence, 48-72 h; max response: active compounds read low
# CRL-7250 = normal cell line; tested on: CRL-7250
# How it was run: (§1)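 Cells exposed to compounds for 48 or 72 hr at 37 degrees Celsius. Viability read as ATP-coupled luminescence with CellTiter-Glo after 10 min at room temperature.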
# HEK293 = tested on: HEK293
# How it was run: as §1
# HaCat = tested on: HaCat
# How it was run: as §1
# NIH3T3 = tested on: NIH3T3
# How it was run: as §1
# % is set by controls: 0 for no effect and ±100 for the full control effect; potency is the fitted concentration of half-maximal effect.
structure (smiles),measurement,setting,value
OC1(c2ccc(Cl)cc2)CCNCC1,max response,CRL-7250,-0.911%
same,outcome,HEK293,inactive
same,outcome,HaCat,inactive
same,max response,NIH3T3,-2.06%
CCCCCCOC(=O)NC(=N)c1ccc(NCc2nc3cc(C(=O)N(CCC(=O)OCC)c4ccccn4)ccc3n2C)cc1,max response,CRL-7250,2.91%
same,Potency,HEK293,10600 nM (active)
same,outcome,HaCat,inactive
same,max response,NIH3T3,1.24%
O=C1CCCc2c(O)cccc21,max response,CRL-7250,-3.71%
same,max response,HEK293,-4.98%
same,outcome,HaCat,inactive
same,max response,NIH3T3,-15.1%
Nc1cc(C(F)(F)F)ccc1S,max response,CRL-7250,-0.153%
same,max response,HEK293,-4.91%
same,outcome,HaCat,inactive
same,outcome,NIH3T3,inactive
Cc1onc(-c2c(Cl)cccc2Cl)c1C(=O)Cl,outcome,CRL-7250,inactive
same,max response,HEK293,-4.58%
same,max response,HaCat,-4.26%
same,max response,NIH3T3,-2.46%
O=C(O)Cn1c(=O)n(Cc2ccc(Br)cc2F)c(=O)c2ccc(Cl)cc21,outcome,CRL-7250,inactive
same,outcome,HEK293,inactive
same,max response,HaCat,0.662%
same,outcome,NIH3T3,inactive
OC[C@]1(O)OC[C@@H](O)[C@H](O)[C@@H]1O,max response,CRL-7250,-7.2%
same,outcome,HEK293,inactive
same,max response,HaCat,-0.702%
same,outcome,NIH3T3,inactive
C#CC(C)(CC)OC(=O)c1ccccc1C(=O)O (centres undefined),max response,CRL-7250,-9.5%
same,max response,HEK293,4.2%
same,max response,HaCat,-2.23%
same,outcome,NIH3T3,inactive
COc1ccc2c(c1)CCCC2=O,max response,CRL-7250,-5.59%
same,max response,HEK293,-10.4%
same,outcome,HaCat,inactive
same,outcome,NIH3T3,inactive
C/C(=N\O)[C@@H](C)NCC(C)(C)CN[C@H](C)/C(C)=N/O,outcome,CRL-7250,inactive
same,max response,HEK293,-22.3%
same,max response,HaCat,-13.6%
same,max response,NIH3T3,-0.119%
Cc1ccc2ccc(Cl)cc2n1,outcome,CRL-7250,inactive
same,outcome,HEK293,inactive
same,outcome,HaCat,inactive
same,max response,NIH3T3,3.19%
CN(C)CCN(Cc1ccsc1)c1ccccn1,max response,CRL-7250,-0.513%
same,max response,HEK293,-3.25%
same,outcome,HaCat,inactive
same,outcome,NIH3T3,inactive
CC(C(=O)O)c1ccc(/C=C2\CCCCC2=O)cc1 (centres undefined),max response,CRL-7250,1.18%
same,max response,HEK293,-12.2%
same,outcome,HaCat,inactive
same,max response,NIH3T3,3.05%
O=C(O)[C@@H](O)[C@H](O)[C@H](O)[C@@H](O)C(=O)O,max response,CRL-7250,-8.84%
same,max response,HEK293,3.38%
same,outcome,HaCat,inactive
same,max response,NIH3T3,-2.02%
O=C(O)Cn1cnnn1,max response,CRL-7250,-0.376%
same,outcome,HEK293,inactive
same,max response,HaCat,1.64%
same,max response,NIH3T3,-2.11%
N#Cc1cc(NC(=O)C(=O)O)c(Cl)c(NC(=O)C(=O)O)c1,outcome,CRL-7250,inactive
same,max response,HEK293,-3.47%
same,max response,HaCat,-3.53%
same,max response,NIH3T3,-0.466%
COC(=O)/C=C\C(=O)OC,max response,CRL-7250,-5.33%
same,outcome,HEK293,inactive
same,outcome,HaCat,inactive
same,outcome,NIH3T3,inactive
[O-][n+]1cccc(/C(Cl)=N/OC[C@@H](O)CN2CCCCC2)c1,max response,CRL-7250,4.98%
same,max response,HEK293,-1.36%
same,max response,HaCat,2.38%
same,max response,NIH3T3,0.672%
CC[C@@]1(O)C(=O)OCc2c1cc1n(c2=O)Cc2c-1nc1ccccc1c2/C=N/OC(C)(C)C,Potency,CRL-7250,1190 nM (active)
same,Potency,HEK293,21.1 nM (active)
same,Potency,HaCat,42.2 nM (active)
same,Potency,NIH3T3,266 nM (active)
NC(=O)NS(=O)(=O)c1ccc(Cl)cc1,outcome,CRL-7250,inactive
same,max response,HEK293,-19.3%
same,max response,HaCat,0.84%
same,max response,NIH3T3,-2.72%
CCCCCCCCCCCC[N+](C)(C)Cc1ccccc1,Potency,CRL-7250,4220 nM (active)
same,Potency,HEK293,841 nM (active)
same,Potency,HaCat,4730 nM (active)
same,Potency,NIH3T3,6680 nM (active)
CCCC(=O)O[C@]1(C(=O)COC(=O)CC)CC[C@H]2[C@@H]3CCC4=CC(=O)CC[C@]4(C)[C@H]3[C@@H](O)C[C@@]21C,max response,CRL-7250,1.61%
same,max response,HEK293,3.26%
same,outcome,HaCat,inactive
same,max response,NIH3T3,1.36%
O=c1[nH]c2ccccc2c(=O)n1CCCl,max response,CRL-7250,-4.5%
same,max response,HEK293,-6.35%
same,outcome,HaCat,inactive
same,outcome,NIH3T3,inactive
CCOC(=O)C(=O)CCCCCCl,outcome,CRL-7250,inactive
same,max response,HEK293,-7.06%
same,max response,HaCat,-12.5%
same,outcome,NIH3T3,inactive
CCCCCCn1c(=O)c2c(ncn2C)n(C)c1=O,outcome,CRL-7250,inactive
same,max response,HEK293,-1.62%
same,outcome,HaCat,inactive
same,max response,NIH3T3,1.26%
CCCOc1ccc2c(c1)CC[C@@H]1[C@@H]2CC[C@]2(C)C(OC)CC[C@@H]12 (some centres undefined),max response,CRL-7250,-5.35%
same,max response,HEK293,-6.37%
same,max response,HaCat,2.29%
same,max response,NIH3T3,0.167%
COC(=O)/C=C(/C)N,max response,CRL-7250,-6.42%
same,outcome,HEK293,inactive
same,outcome,HaCat,inactive
same,outcome,NIH3T3,inactive
CC(C)C(=O)OCc1cccc(OC(=O)[C@@H]2N3C(=O)[C@@H](NC(=O)Cc4ccccc4)[C@H]3SC2(C)C)c1,outcome,CRL-7250,inactive
same,outcome,HEK293,inactive
same,max response,HaCat,-11.1%
same,max response,NIH3T3,4.46%
Nc1ccc(C(=O)OCC(O)CO)cc1 (centres undefined),max response,CRL-7250,-0.994%
same,max response,HEK293,-11.2%
same,max response,HaCat,-8.17%
same,max response,NIH3T3,2.44%
Cc1coc2ccccc2c1=O,max response,CRL-7250,-0.524%
same,max response,HEK293,3.92%
same,outcome,HaCat,inactive
same,outcome,NIH3T3,inactive
Cc1oc(-c2ccccc2)nc1CCC(=O)c1ccc(CC2SC(=O)NC2=O)cc1 (centres undefined),max response,CRL-7250,-17.6%
same,outcome,HEK293,inactive
same,outcome,HaCat,inactive
same,max response,NIH3T3,-0.446%
CN(C)CCCOC1(Cc2ccccc2)CCCCCC1,outcome,CRL-7250,inactive
same,outcome,HEK293,inactive
same,max response,HaCat,-13.3%
same,max response,NIH3T3,0.545%
C[C@H]1C[C@H](O)c2ccsc2S1(=O)=O,max response,CRL-7250,-0.46%
same,max response,HEK293,3.47%
same,max response,HaCat,2.62%
same,max response,NIH3T3,1.66%
Cn1cc(S(C)=O)c(=O)c2ccc(F)cc21 (centres undefined),max response,CRL-7250,-2.16%
same,max response,HEK293,-2.1%
same,max response,HaCat,-31%
same,outcome,NIH3T3,inactive
CC(C)NC(=O)c1ccc(C=O)cc1,max response,CRL-7250,-4.83%
same,outcome,HEK293,inactive
same,outcome,HaCat,inactive
same,max response,NIH3T3,3.81%
COc1cc(OC)nc(O[C@H](C(=O)O)C(OC)(c2ccccc2)c2ccccc2)n1,max response,CRL-7250,3.73%
same,outcome,HEK293,inactive
same,outcome,HaCat,inactive
same,outcome,NIH3T3,inactive
